Reference: PubChem BioAssay (NCATS)
Records with an inconclusive call do not appear. Calls of active or inactive are those of the source. Calls come from the whole dose curve; as a rule, active = well fitted curve in the direction sought with a large enough effect; inconclusive = small, poorly fitted or top-dose-only effect, or another doubt; inactive = no such curve, though single readings can be large; an effect the other way counts as inactive or inconclusive.

Columns and labels:
[1] = qHTS of pediatric cancer cell lines to identify multiple opportunities for drug repurposing: Primary screen for OHS-50 cells (AID 1347103); settings: OHS-50 osteosarcoma viability, CellTiter-Glo luminescence, 48 h; series mostly up to 57.3 µM; note: nearly all actives have a fitted effect of over 40% in size
Method in brief: (§1)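 Cells (500-1,000/well) rested 5 h, then received compounds for 48 h; metabolically active cells were measured by CellTiter-Glo luminescence. Final concentrations spanned up to 46 µM (MIPE, 11-point) or 0.59 nM-46 µM (NPC, 8-point) in primary screens, 11-point in follow-ups.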

[2] = qHTS of pediatric cancer cell lines to identify multiple opportunities for drug repurposing: Primary screen for RD cells (AID 1347104); settings: RD rhabdomyosarcoma viability, CellTiter-Glo luminescence, 48 h; series mostly up to 46 µM; note: nearly all actives have a fitted effect of over 55% in size
Method in brief: (§2)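 500-1,000 cells/well; 5 h pre-incubation 37 °C/5% CO2; compound pinned; 48 h; CellTiter-Glo, 15 min RT; luminescence. MIPE 11-pt from 0.78 nM, NPC 8-pt from 0.59 nM final. Bortezomib 2.3 µM final as positive control.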

[3] = qHTS of pediatric cancer cell lines to identify multiple opportunities for drug repurposing: Primary screen for MG 63 (6-TG R) cells (AID 1347105); settings: MG 63 (6-TG R) viability, CellTiter-Glo, 48 h; series mostly up to 46 µM; note: nearly all actives have a fitted effect of over 50% in size
Method in brief: as §2

[4] = qHTS of pediatric cancer cell lines to identify multiple opportunities for drug repurposing: Primary screen for control Hh wild type fibroblast cells (AID 1347106); settings: Hh wild-type fibroblast viability, CellTiter-Glo luminescence, 48 h; series mostly up to 46 µM;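 note: a drop in luminescence marks cytotoxicity and a rise apparent proliferation; nearly all actives have a fitted effect of over 55% in size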
Method in brief: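 Viability after 48 h compound treatment at 37C, 500-1,000 cells/well, read as ATP luminescence with CellTiter-Glo. Primary screens used 11-point (MIPE, 0.78 nM-46 µM) or 8-point (NPC, 0.59 nM-46 µM) final concentrations; follow-up screens used 11-point dilutions.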

[5] = qHTS of pediatric cancer cell lines to identify multiple opportunities for drug repurposing: Primary screen for Rh30 cells (AID 1347107); settings: Rh30 rhabdomyosarcoma viability, CellTiter-Glo luminescence, 48 h; series mostly up to 46 µM; note: nearly all actives have a fitted effect of over 75% in size
Method in brief: as §1

[6] = qHTS of pediatric cancer cell lines to identify multiple opportunities for drug repurposing: Primary screen for Rh41 cells (AID 1347108); settings: Rh41 rhabdomyosarcoma viability, CellTiter-Glo luminescence, 48 h; series mostly up to 46 µM;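 note: luminescence drop marks cytotoxic hits; nearly all actives have a fitted effect of over 70% in size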
Method in brief: as §2

Measured: Potency

CC(C)N(CCC(C(N)=O)(c1ccccc1)c1ccccn1)C(C)C (stereo not drawn)
inactive: all assays above

COc1ccc2c3c1O[C@H]1[C@H](O)CC[C@H]4[C@@H](C2)N(C)CC[C@@]341
inactive: all assays above

O=C1OC(c2ccc(O)c(S(=O)(=O)O)c2)(c2ccc(O)c(S(=O)(=O)O)c2)c2c(Br)c(Br)c(Br)c(Br)c21
inactive: all assays above

CCC(C)C(C)(COC(N)=O)COC(N)=O (stereo not drawn)
inactive: all assays above

CC(C)C[C@H](CN)CC(=O)O
not listed: [6]
inactive: all other assays above

O=c1[nH]oc2c1CCNC2
inactive: all assays above

CN1CCC(O)(c2ccc(F)cc2)C(C(=O)c2ccc(F)cc2)C1 (stereo not drawn)
inactive: all assays above

O=[N+]([O-])O[C@H]1CO[C@H]2[C@@H]1OC[C@H]2O[N+](=O)[O-]
inactive: all assays above

CN1C(=O)NC(=O)C(C)(C2=CCCCC2)C1=O (stereo not drawn)
inactive: all assays above

CCN[C@H](C)Cc1cccc(C(F)(F)F)c1
inactive: all assays above

COP(=S)(OC)Oc1ccc(SC)c(C)c1
inactive: all assays above

O=C1CN=C(c2ccccc2)c2cc([N+](=O)[O-])ccc2N1
inactive: all assays above

CCC(CC)(CNC(=O)CCCO)c1cccc(OC)c1
inactive: all assays above

COc1cccc([C@@]2(O)CCCC[C@@H]2CN(C)C)c1
inactive: all assays above

Cc1ncsc1CCCl
inactive: all assays above

CN1C(=O)CCS(=O)(=O)C1c1ccc(Cl)cc1 (stereo not drawn)
inactive: all assays above

O=c1[nH]c2ccccc2n1C1CCNCC1
inactive: all assays above

Nc1ccccc1
inactive: all assays above

C=CCC1([C@H](C)CCC)C(=O)NC(=O)NC1=O
inactive: all assays above

COC(=O)[C@@H](N)CCCN/C(N)=N/[N+](=O)[O-]
inactive: all assays above

C=CCN1C[C@H](C)N([C@H](c2ccc(C(=O)N(CC)CC)cc2)c2cccc(OC)c2)C[C@H]1C
inactive: all assays above

Nc1ccccc1C(=O)O
inactive: all assays above

C=CCC1(C(C)CC)C(=O)NC(=O)NC1=O (stereo not drawn)
not listed: [6]
inactive: all other assays above

CCOC(=O)CC(SP(=S)(OC)OC)C(=O)OCC (stereo not drawn)
inactive: all assays above

c1ccc(N2CCNCC2)cc1
inactive: all assays above

CCN(CCO)CCn1c(Cc2ccccc2)nc2c1c(=O)n(C)c(=O)n2C
inactive: all assays above

CCC1(c2ccc(N)cc2)CCC(=O)NC1=O (stereo not drawn)
inactive: all assays above

C#C[C@]1(O)CC[C@H]2[C@@H]3CCC4=CC(=O)CC[C@]4(C)[C@H]3CC[C@@]21C
inactive: all assays above

COP(=S)(OC)SCN1C(=O)c2ccccc2C1=O
not listed: [6]
inactive: all other assays above

NC1=NC(=O)C(c2ccccc2)O1 (stereo not drawn)
inactive: all assays above

C[N+]1(CCF)[C@@H]2CC[C@H]1CC(OC(=O)C(O)(c1ccccc1)c1ccccc1)C2 (stereo partly drawn)
inactive: all assays above

CN1CC[C@]23c4c5ccc(O)c4O[C@H]2[C@@H](O)CC[C@H]3[C@H]1C5
inactive: all assays above

CCN[C@@H](C)Cc1ccccc1
inactive: all assays above

[N-]=[N+]=CC(=O)OC[C@H](N)C(=O)O
inactive: all assays above

ClCCN1CCCC1
inactive: all assays above

COP(=S)(OC)Oc1ccc(S(=O)(=O)N(C)C)cc1
inactive: all assays above

CCN(CC)C(=O)[C@@H]1C=C2c3cccc4[nH]cc(c34)C[C@H]2N(C)C1
not listed: [6]
inactive: all other assays above

CC(C)=CC1C(C(=O)OCN2C(=O)C3=C(CCCC3)C2=O)C1(C)C (stereo not drawn)
inactive: all assays above

COc1cc(CCN)cc(OC)c1OC
not listed: [6]
inactive: all other assays above

O=C1c2ccccc2C(=O)c2ccccc21
inactive: all assays above

CC(C)(C)NCC(O)c1ccccc1Cl (stereo not drawn)
inactive: all assays above

CC(C)c1c(CN(C)C(C)Cc2ccccc2)n(C)n(-c2ccccc2)c1=O (stereo not drawn)
inactive: all assays above

Nc1ccc([As](=O)(O)O)cc1
inactive: all assays above

c1ccc(CN2CCNCC2)cc1
inactive: all assays above

CC1(C)C(C=C(Cl)Cl)C1C(=O)OC(C#N)c1cccc(Oc2ccccc2)c1 (stereo not drawn)
inactive: all assays above

Clc1cccc(SC2CCNCC2)n1
inactive: all assays above

NCCc1ccc(O)cc1
inactive: all assays above

O=c1oc2ccccc2c(O)c1Cc1c(O)c2ccccc2oc1=O
inactive: all assays above

CC(C)c1cccc(C(C)C)c1O
inactive: all assays above

CC(Cc1ccccc1)N(C)Cc1ccco1 (stereo not drawn)
inactive: all assays above

CC(=O)OCC1=C(C(=O)O)N2C(=O)[C@@H](N)[C@H]2SC1
inactive: all assays above

CN(C)CCc1c[nH]c2cccc(OP(=O)(O)O)c12
inactive: all assays above

CC(C)(C)NCC(O)c1cc(Cl)c(N)c(C(F)(F)F)c1 (stereo not drawn)
inactive: all assays above

CCCCC/C=C\C/C=C\C/C=C\C/C=C\CCCC(=O)NCC(=O)O
inactive: all assays above

C[C@]12CC[C@@H]3c4ccc(OC(=O)N(CCCl)CCCl)cc4CC[C@H]3[C@@H]1CC[C@@H]2OP(=O)(O)O
inactive: all assays above

CC(C)NC(C)C
inactive: all assays above

NNc1ccccc1
inactive: all assays above

COc1cc(OC)c(OC)cc1C=O
inactive: all assays above

CNCC(=O)c1ccc(O)c(O)c1
inactive: all assays above

C=C(C)[C@H]1CN[C@H](C(=O)O)[C@H]1CC(=O)O
inactive: all assays above

CNC(C)(C)Cc1ccccc1
inactive: all assays above

Nc1nc(N)nc(NC2CC2)n1
inactive: all assays above

CC[N+]1(CC)CCC(OC(=O)C(O)(c2ccccc2)c2ccccc2)C1 (stereo not drawn)
inactive: all assays above
